GPR7 antagonist – antagonists of human GPR7 (neuropeptides B/W receptor 1). inhibition, % at 4.4 µM. 290,000 compounds, 1.1% hits. GPR7-expressing cells, fluorescence antagonist assay. P48145; in the data active means inhibition above about 16%, passing the limit was not always enough;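 further: cells stimulated with the agonist NPW; 0% = agonist with vehicle and 100% = vehicle without agonist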
CHT inh – inhibitors of human choline transporter CHT; AID 488975; Q9GZV3; B-score at 10 µM; 310,000 compounds, 0.86% hits; CHT-expressing cells, membrane potential dye, choline response; stronger effect = lower value;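 active means B-score over 3 SD under the library average, and starting fluorescence ratio not unusually high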;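 further: choline stimulus applied at its EC90 after an EC20 pre-addition; B-score computed on integrated fluorescence ratio after choline addition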
CHT allo act – allosteric activators of human choline transporter CHT; Q9GZV3; CHT-expressing cells, membrane potential dye, choline EC20; stronger effect = higher value; LV-AA mutant CHT in HEK293 cells; B-score at 10 µM; 310,000 compounds, 0.49% hits;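 active means initial fluorescence not abnormally high and integrated response B-score, plate-corrected, over 3 SD above library mean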
Kir21 inh – blocks the mouse Kir2.1 inward-rectifier potassium channel; P35561; HEK293-Kir2.1, FluxOR thallium flux fluorescence; stronger effect = lower value; B-score at 10 µM; 310,000 compounds, 0.85% hits; AID 1672;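 active means fluorescence ratio B-score at or below minus 3 SD of library scores, with starting-brightness B-score within 2 SD, cut at about -4.2 in these data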;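 further: channel flux triggered by added potassium and thallium sulfate stimulus; B-score of peak minus minimum fluorescence over baseline after thallium stimulus; more negative B-score means stronger Kir2.1 block with less thallium influx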
ANO1 activ – mouse TMEM16A channel activation, primary screen | HEK293 TMEM16A/YFP-H148Q/I152L, iodide quench fluorescence; stronger effect = lower value | Q8BHY3 | 340,000 compounds, 0.3% hits | B-score at 10 µM | AID 623877;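 active means fluorescence-ratio B-score plate-corrected deviation score at least 3 library SD below zero, with starting fluorescence score within 5 deviations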;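 further: channel opened by trigger with iodide after compound preincubation; score built on the fluorescence ratio of max minus min over baseline; more negative score means more quench and so TMEM16A activation or potentiation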
Target sequence (Q8BHY3 whole entry, looked up): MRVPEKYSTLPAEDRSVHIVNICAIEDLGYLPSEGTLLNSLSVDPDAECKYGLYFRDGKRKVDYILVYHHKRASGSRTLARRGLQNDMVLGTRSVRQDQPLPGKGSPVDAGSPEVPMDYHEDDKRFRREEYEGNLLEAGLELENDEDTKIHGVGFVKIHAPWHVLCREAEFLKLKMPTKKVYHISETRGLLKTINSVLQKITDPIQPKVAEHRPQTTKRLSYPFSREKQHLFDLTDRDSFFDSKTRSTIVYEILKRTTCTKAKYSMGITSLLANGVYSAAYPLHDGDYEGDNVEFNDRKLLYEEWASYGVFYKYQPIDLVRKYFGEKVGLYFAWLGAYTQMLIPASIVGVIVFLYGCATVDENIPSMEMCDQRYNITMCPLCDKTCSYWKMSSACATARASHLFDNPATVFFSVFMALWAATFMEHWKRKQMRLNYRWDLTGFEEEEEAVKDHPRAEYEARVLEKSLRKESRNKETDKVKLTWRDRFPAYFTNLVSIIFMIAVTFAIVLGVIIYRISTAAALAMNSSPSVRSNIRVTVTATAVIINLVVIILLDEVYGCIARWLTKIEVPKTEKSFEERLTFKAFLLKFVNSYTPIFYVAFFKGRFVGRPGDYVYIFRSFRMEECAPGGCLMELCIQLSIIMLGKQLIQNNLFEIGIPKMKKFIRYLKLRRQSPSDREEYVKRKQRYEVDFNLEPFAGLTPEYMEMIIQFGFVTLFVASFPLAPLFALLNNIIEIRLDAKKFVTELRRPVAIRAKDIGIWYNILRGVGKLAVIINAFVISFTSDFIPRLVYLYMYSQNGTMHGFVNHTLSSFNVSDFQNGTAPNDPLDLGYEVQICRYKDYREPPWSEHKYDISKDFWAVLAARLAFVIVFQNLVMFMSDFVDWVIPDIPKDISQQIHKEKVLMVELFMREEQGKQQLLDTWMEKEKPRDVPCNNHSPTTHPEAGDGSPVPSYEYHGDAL
ANO1 block – mouse TMEM16A channel inhibition, primary screen | normalized B-score (activity score, 25-100; higher = stronger inhibition) at 10 µM | 310,000 compounds, 1.2% hits | AID 588511 | HEK293 TMEM16A/YFP iodide influx fluorescence, ionomycin | Q8BHY3;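 active means ratio plate-corrected score three or more library SD toward inhibition, starting fluorescence score within five deviations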;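 further: score derived from kinetic fluorescence span divided by baseline fluorescence per well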
TMEM16A reconf – TMEM16A (mouse) chloride channel inhibition, re-confirmation. 2,300 compounds, 39% hits. AID 652189. HEK293 TMEM16A/YFP-H148Q, iodide quench fluorescence; ionomycin added to raise cell calcium. inhibition, % at 10 µM. shares compounds with ANO1 block;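 active means mean duplicate percent inhibition, scaled so buffer wells are 0 and the reference blocker 100, over three buffer SD above buffer mean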
HEK293 Ca mobil – counter-screen for TMEM16A inhibitors: effect on calcium mobilization | shares compounds with ANO1 block | TMEM16A/YFP HEK293, Fluo4 calcium mobilization | calcium response (% of ionomycin), % at 10 µM | 2,300 compounds, 2% hits;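 active means duplicate-averaged calcium signal over 20% of the ionomycin maximum, relative to buffer baseline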;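 further: each well's signal is peak minus trough fluorescence divided by its pre-addition baseline; 0% = buffer wells and 100% = ionomycin wells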
Parental YFP cnt – acts in parental YFP-HEK293 cells lacking TMEM16A, counter-screen; YFP ratio F(max-min)/F0 at 10 µM; 2,300 tested, under 10 active; iodide YFP quench, ionomycin; shares compounds with ANO1 block;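 active means yellow fluorescent protein signal ratio exceeding the buffer control mean by over 5 SD of those controls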;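 further: ratio is mean of duplicate wells from kinetic YFP trace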
ClC-1 inh – rat ClC-1 inhibition, TMEM16A specificity screen | ratio percent, % at 10 µM | 2,300 tested, under 10 active | AID 652236 | shares compounds with ANO1 block | CHO ClC-1-YFP, iodide influx fluorescence quench; iodide control reads 0, buffer control 100;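 active means duplicate-mean ratio percent above the mean of iodide-only control wells, which defines zero, plus 5 of their SD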;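 further: higher percent means stronger block of ClC-1 iodide influx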
Active calls of the source: *; i = inactive; . = not tested or not shown; ! = not active in a repeat. This is a sample that favours compounds with a hit; in the whole collection about 3.7% have one here.

SMILES	GPR7 antagonist	CHT inh	CHT allo act	Kir21 inh	ANO1 activ	ANO1 block	TMEM16A reconf	HEK293 Ca mobil	Parental YFP cnt	ClC-1 inh
CCN(C(=O)CSc1nc(N)cc(=O)[nH]1)c1c(N)n(Cc2ccccc2)c(=O)[nH]c1=O	.	i	i	-0.54	i	i	.	.	.	.
CCn1c(SCC(=O)NCC2CCCO2)nnc1-c1ccccc1 (stereo unspecified)	-5	i	i	-0.22	i	i	.	.	.	.
CCCc1cc(C(=O)Nc2ccc(C(=O)c3ccccc3)cc2)n(C)n1	16	i	i	0.23	i	100*	40%*	i	-0.92	-14
CCOC(=O)N1CCC(=C2c3ccc(Cl)cc3CCc3cccnc32)CC1	-8	i	i	-0.2	i	25*	i	i	-1.1	-16
O=C(CSc1ccc(Cl)cc1)N1CCN(c2ncc(C(F)(F)F)cc2Cl)CC1	-8	i	i	0.6	i	100*	i	i	-0.93	2
CSc1nc2ccc(NS(=O)(=O)c3ccc(Cl)s3)cc2s1	-6	i	i	-1.5	i	100*	32%*	i	-0.9	-17
Cn1c(N)c(C(=O)COC(=O)COc2ccc(Cl)cc2Cl)c(=O)n(C)c1=O	.	.	.	.	i	.	.	.	.	.
CC(C)N1CCN(C(=O)c2ccc([N+](=O)[O-])cc2)CC1	.	i	i	1	i	i	.	.	.	.
Fc1ccccc1-c1nc2nc3ccccc3nc2n1CC1CCCO1 (stereo unspecified)	13	i	i	2.5	i	i	.	.	.	.
CC1=CC(C)(C)N(S(=O)(=O)c2ccc(C)cc2)c2ccccc21	9	i	i	1.6	i	100*	i	i	-0.94	-16
Cc1nc2ccccn2c1-c1csc(NCc2ccco2)n1	-6	i	i	1.8	i	25*	i	i	-0.96	-8
CCN(CC)c1nc(OCCNC(=O)Nc2ccccc2)nc(N(CC)CC)n1	-12	i	i	-5.3*	i	100*	20%*	i	-1	-11
C=CCN(c1ccccc1)S(=O)(=O)c1cccc(C(=O)Nc2ccncc2)c1	.	i	i	-2.1	i	100*	20%*	i	-1	-7
CCCCCCCCCc1nc2sc3c(c2c(=O)n1NC(=O)c1ccccc1[N+](=O)[O-])CC(C)(C)OC3	-3	i	i	-0.07	i	25*	i	i	-1.2	-8
CCN(C(=O)COC(=O)c1cnc(C)cn1)C1CCCCC1	2	i	i	2.2	i	100*	i	i	-1.2	0
Cc1cc(C(=O)COc2cccc(-n3cnnn3)c2)c(C)n1-c1ccccc1	3	i	i	0.39	i	100*	i	i	-0.95	-3
CC(Sc1nc(NCc2ccccc2)nc(N(C)C)n1)C(=O)Nc1ccccc1 (stereo unspecified)	10	i	i	-0.09	i	100*	i	i	-1.4	-12
S=C(NCC1CCCCC1)Nc1ccc(Oc2ccccc2)cc1	-4	i	i	-5.2	i	100*	20%*	i	-1.3	-20
Cc1ccc(C(C)C)cc1OCC(=O)Nc1ccc(N2CCCCC2)cc1	.	i	i	0.81	i	25*	i	i	-0.69	0
Cc1cc(NC(=O)Nc2cc(Cl)sc2Cl)no1	5	i	i	-1.6	i	i	.	.	.	.
O=C(COC(=O)c1cccc(Br)c1)NCC1CCCO1 (stereo unspecified)	.	.	.	.	i	.	.	.	.	.
O=C(c1ccccc1)c1ccc2cc(O)ccc2c1	-12	i	i	2.5	i	25*	i	i	-1.1	-2
COc1ccc2cc([C@@H](C)C(=O)O)ccc2c1	.	i	i	.	i	i	.	.	.	.
COC(C(=O)Nc1ccnn1C1CCN(Cc2ccc(Cl)s2)CC1)c1ccccc1 (stereo unspecified)	14	i	i	1	i	i	.	.	.	.
COc1ccc(Cc2nc(C(=O)Nc3ccccc3)cs2)cc1	-3	i	i	1.4	i	100*	24%*	i	-1.1	-15
SMILES	GPR7 antagonist	CHT inh	CHT allo act	Kir21 inh	ANO1 activ	ANO1 block	TMEM16A reconf	HEK293 Ca mobil	Parental YFP cnt	ClC-1 inh
COc1c(C(CC(C)C)OC(C)=O)ccc2c1C(=O)OCc1cc(C)cc(O)c1O2 (stereo unspecified)	.	i	i	0	i	100*	24%*	i	-1.1	-14
COc1c(C(O)CC(C)C)ccc2c1C(=O)OCc1cc(C)cc(O)c1O2 (stereo unspecified)	-5	i	i	-0.46	i	25*	22%*	i	-0.97	-12
O=C(N/N=C\c1ccccc1)c1ccccc1-n1cccc1	-14	i	i	0.26	i	i	.	.	.	.
Cn1cnc2c1c(=O)n(Cc1cccc(Cl)c1)c(=O)n2C	6	i	i	0.2	i	i	.	.	.	.
Cc1cccc(Cc2ncc(C(F)(F)F)cc2Cl)c1	-9	i	i	-1.5	i	i	.	.	.	.
COC(=O)C1=CN(CC2CCCO2)C=C(C(=O)OC)C1c1ccsc1 (stereo unspecified)	-2	i	i	0.57	i	100*	i	i	-1.1	-15
O=C(N[C@@H](Cc1c[nH]c2ccccc12)C(=O)O)c1ccccc1Cl	-7	i	i	0.1	i	25*	i	i	-1.2	5
COc1ccc(Cl)cc1NC(=O)C(C)N(C)Cc1ccc(C(F)(F)F)cc1 (stereo unspecified)	-8	i	i	0.76	i	100*	i	i	-0.83	-6
CC1CC(C)CN(CCCNC(=O)c2ccc3nc(N4CCCCC4)sc3c2)C1 (stereo unspecified)	-2	i	i	-1.6	i	100*	i	i	-1.1	-20
COc1cccc(NC(=O)CSc2nnc(-c3ccoc3C)n2C)c1	13	i	i	0.47	i	i	.	.	.	.

Screens deposited in PubChem by several laboratories.
